# Screening data: PubChem BioAssay, National Center for Advancing Translational Sciences (NCATS)
# Sampled rows, rich in hits. Any-hit rate of the full collection: about 18%.
# IL-1B inflam inh = blocks inflammasome-driven IL-1 beta release; THP-1 LPS/ATP IL-1B secretion, AlphaLISA, 16 h; active compounds read low; activity change, % at 57.5 µM; actives 4.7% (n = 360,000); AID 743279; in the data active means activity change below about -50%; inconclusive means mostly about -30% to -49%
#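 THP-1 cells pretreated 1 hr with compounds (up to 57.5 uM final), then stimulated with LPS (250 ng/mL final) plus ATP (1.25 mM final); secreted IL-1B measured by AlphaLISA after 16 hr, decreased signal indicating inhibition.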
# CtBP-E1A inh = blocks the CtBP interaction with E1A; AlphaScreen GST-E1A/His-CtBP binding, 1536-well; active compounds read low; actives 0.49% (n = 340,000); activity change, % (test concentration not listed); AID 651724; in the data active means activity change below about -65%; inconclusive means mostly about -30% to -63%
#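 Steps: dispense buffer (Tris pH 8.0, NaCl 300 mM, TCEP 1 mM, BSA, Tween 20); add 5X protein mix (GST-E1A, His-CtBP, 125 nM each); pin 23 nL compound; 2 h at 37 °C, dark; add 5X beads (50 ug/mL); 1 h; read.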
# TDP1 inh = TDP1 (human) enzyme inhibition | Q9NUW8 | recombinant TDP1, AlphaScreen DNA substrate cleavage | Potency, µM (doses to about 130 µM), without a hit: at the top dose activity change, negative = inhibition, actives largely listed as inhibitors | actives 0.28% (n = 350,000) | AID 485290; further: potency means the concentration at half of the fitted maximal effect; nearly all actives have a fitted effect of over 40% in size
# Target sequence (Q9NUW8 whole entry, looked up): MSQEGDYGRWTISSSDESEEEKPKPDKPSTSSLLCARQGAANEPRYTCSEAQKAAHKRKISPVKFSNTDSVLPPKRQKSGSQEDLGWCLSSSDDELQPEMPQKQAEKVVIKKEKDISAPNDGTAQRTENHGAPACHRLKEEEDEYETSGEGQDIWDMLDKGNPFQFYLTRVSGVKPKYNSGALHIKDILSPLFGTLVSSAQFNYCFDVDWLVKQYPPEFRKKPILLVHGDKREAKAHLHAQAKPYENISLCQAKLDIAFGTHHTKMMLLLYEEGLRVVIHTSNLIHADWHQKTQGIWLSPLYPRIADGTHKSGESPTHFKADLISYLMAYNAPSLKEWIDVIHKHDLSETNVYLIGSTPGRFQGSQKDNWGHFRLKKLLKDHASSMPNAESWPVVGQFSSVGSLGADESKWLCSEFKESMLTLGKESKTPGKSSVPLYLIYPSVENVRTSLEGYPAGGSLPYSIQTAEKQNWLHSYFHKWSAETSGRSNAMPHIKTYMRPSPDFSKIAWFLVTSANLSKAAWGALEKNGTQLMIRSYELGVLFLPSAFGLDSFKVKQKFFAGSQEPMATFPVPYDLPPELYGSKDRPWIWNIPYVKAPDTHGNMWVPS
#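 Enzyme-compound mixtures sat 15 min at room temperature, followed by a 5 min reaction with 15 nM final substrate and 10 min with AlphaScreen beads. Recombinant human Tdp1 was used at 1 nM final.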
# DT40 TDP1 no CPT = qHTS for Inhibitors of human tyrosyl-DNA phosphodiesterase 1 (TDP1): qHTS in cells in absence of CPT. DT40 Tdp1-/- hTDP1 cells, no CPT, ATP luminescence, 48 h. Potency, µM (highest dose often 46.2 µM), without a hit: at the top dose activity change, negative = growth inhibition, actives largely listed as inhibitors. actives 15% (n = 420,000); further: potency means the concentration at half of the fitted maximal effect; nearly all actives have a fitted effect of over 55% in size
#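 Readout: luminescence from CellTiter-Glo after 30 min in the dark at RT. Cells: DT40 Tdp1-/- with stable hTDP1, 400/well. Exposure: compounds alone, ≥48 hr, 37 °C.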
# DT40 TDP1 CPT = DT40-hTDP1 cell growth loss with CPT; chicken DT40 Tdp1-/-;hTDP1 cells + 20 nM CPT, ATP luminescence, 48 h; Potency, µM (top dose mostly 46.2 µM), inactives show top-dose activity change, negative = growth inhibition, actives largely listed as inhibitors; actives 12% (n = 420,000); AID 686979; further: potency means the concentration at half of the fitted maximal effect; nearly all actives have a fitted effect of over 55% in size
#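 Chicken DT40 Tdp1-/- cells complemented with human TDP1, 400 cells/well, exposed to compounds plus 20 nM camptothecin for at least 48 h at 37 C; viability read as ATP content by CellTiter-Glo luminescence.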
# Six1-Eya2 inh = inhibitors of human Six1/Eya2 interaction; AlphaScreen GST-Six1/His-Eya2 binding, biochemical; active compounds read low; activity change, % (no concentration beside the values); actives 0.56% (n = 360,000); in the data active means activity change below about -65%; inconclusive means mostly about -30% to -63%
#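 Six1/Eya2 binding was read as AlphaScreen signal after compounds were pinned into GST-Six1 plus His-tagged Eya2 (5X stock 250/500 nM) in pH 8.0 Tris/NaCl/TCEP buffer, beads added, then incubated 1 h, 37 C, dark.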
# An asterisk follows results filed as active; ? = inconclusive; / = no result shown; ! = a repeat was not active; [ ] = remark or other dose. Unless noted, the call rests on the fitted dose curve; in most records, active means well fitted curve in the direction sought with a large enough effect; inconclusive means small, poorly fitted or top-dose-only effect, or another doubt; inactive means no such curve, though single readings can be large; an effect the other way counts as inactive or inconclusive. On the % scale 0 is the no-effect control and ±100 the full control effect.
SMILES,IL-1B inflam inh,CtBP-E1A inh,TDP1 inh,DT40 TDP1 no CPT,DT40 TDP1 CPT,Six1-Eya2 inh
CC(C)(C)c1csc(NC(=O)Cc2ccc(S(=O)(=O)N3CCOCC3)s2)n1,?,-1,5%,15µM*,?,-3
COc1cccc(Nc2nc(C(N)Cc3ccc(Cl)cc3)cs2)n1 (configuration not stated),-67*,-16,/,6.5µM*,6.5µM*,-13
Cn1cccc1C(=O)N1CCC[C@@]2(CCN(c3ncccn3)C2)C1,/,/,/,-4%,5%,/
Cc1cc(C)n2c(SCC(=O)Nc3ccccc3)nnc2n1,25,-11,3%,3%,6%,2
CCOc1ccc(OCC)c(NC(=O)CSc2nc3ccccc3c(=O)n2C)c1,20,2,4%,21µM*,16µM*,1
CCOc1cc(/C=N/N=C(\N)c2nonc2N)cc(Br)c1OCc1cccc2ccccc12,3,5,2%,13µM*,23µM*,-2
Cc1c(Cl)cccc1NC(=S)/C(=C(\[O-])c1ccc(Cl)s1)[n+]1ccccc1,-70*,-10,6%,-23%,-22%,-13
COC(=O)c1ccc(Oc2ccc3nnc(C)n3n2)cc1,-14,-2,2%,-6%,-5%,6
CCc1ccc(S(=O)(=O)/N=C2\C=C(Nc3cccc(C(=O)O)c3)C(=O)c3ccccc32)cc1,-101*,-75*,/,16µM*,18µM*,?
Cc1c2cnn(CC(=O)NCCCN3CCCCC3)c(=O)c2c(C)n1Cc1ccccc1,-22,-2,/,-24%,-19%,-2
Cc1cccc(OCC(=O)OC(C)C(=O)Nc2ccc(S(=O)(=O)N3CCCCC3)cc2)c1 (configuration not stated),0,0,7%[0.505 µM],-21%,-15%,2
CN(Cc1ccccc1)C(=O)CCSc1nc(-c2ccc3c(c2)OCO3)cc(C(F)(F)F)n1,8,6,0%,18µM*,?,9
COc1cccc(OCC(O)CN2CCN(CCN3C(=O)c4cccc5cccc(c45)C3=O)CC2)c1 (configuration not stated),-81*,-1,5%,18µM*,?,-5
Cc1ccc(NC(=O)C2c3ccccc3-c3ccccc32)cc1,-2,3,/,?,6.5µM*,4
S=c1[nH]nc2sc3ccccc3n12,52,-3,/,-19%,-17%,-6
CCOC(=O)c1cccc(NC(=O)c2cc3cc4ccc(C)cc4nc3o2)c1,/,/,-2%,-17%,-5%,/
CC(=O)c1cccc(NC(=O)CC(c2ccc(C)cc2)N2Cc3ccccc3C2=O)c1 (configuration not stated),/,/,8%,16µM*,?,/
CCOc1ccc(C(=O)Cc2cc(OC)c(OC)cc2[N+](=O)[O-])cc1,3,23,2%,-9%,-2%,4
CCC(C)(C)C1CCC2(CC1)NC(=O)N(CC(=O)N(C)CCOc1ccc(Cl)cc1)C2=O (configuration not stated),18,-2,0%[0.505 µM],23µM*,?,3
O=C(Nc1nnc(SCc2ccc(Cl)cc2)s1)c1cnccn1,4,-20,7%,?,?,-22
CNC(=S)N/N=C/c1cc(Br)c(OCc2ccncc2)c(OC)c1,-2,/,/,?,?,-7
O=C(Nc1ccc(CN2CCOCC2)cc1)c1ccccc1F,-8,3,8%,6%,-4%,2
CCOc1ccccc1NS(=O)(=O)c1ccc(N2CCCCS2(=O)=O)cc1,/,/,6%,?,?,/
Cc1ccc(N)cc1O,55,-1,-4%,6.9µM*!,7.7µM*!,-2
COc1ccc2oc(C(=O)Nc3ccc(N4CCOCC4)cc3)c(C)c2c1,-57*,-3,0%[0.505 µM],?,?,-23
O=C(Nc1cn(-c2ccccc2)nc1-c1ccc(Cl)cc1)c1ccccc1,4,-5,-3%,?,?,-5
